# The entries come from a sample that favours hits as a whole.
# NOMO-1 viab: STK33 inhibitor candidate reducing NOMO-1 cell viability | AID 2330 | actives 7.5% (n = 37,000) | NOMO-1 AML viability, CellTiter-Glo luminescence, 72 h | inhibition, % (test concentration not listed); in the data active = inhibition above about 80%; inconclusive = no clear call, values can overlap the other calls
# PD-1 reverse act: reversal of PD-1 mediated T-cell inhibition | primary human CD4 T cells, PD-L1 beads, CellTiter-Glo 96 h | activation, % (test concentration not listed) | 29,000 tested, under 10 active | AID 2316; call rule not given here;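 also: 0% = median vehicle wells and 100% = positive control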
# STK33 inh: inhibitors of human STK33 kinase | AID 2322 | ADP-Glo luminescence, MBP substrate | actives 0.44% (n = 27,000) | inhibition, % at 12.5 µM; in the data active = inhibition above about 20%; inconclusive = no clear call, values can overlap the other calls
# Target sequence (Q9BYT3 whole entry, looked up): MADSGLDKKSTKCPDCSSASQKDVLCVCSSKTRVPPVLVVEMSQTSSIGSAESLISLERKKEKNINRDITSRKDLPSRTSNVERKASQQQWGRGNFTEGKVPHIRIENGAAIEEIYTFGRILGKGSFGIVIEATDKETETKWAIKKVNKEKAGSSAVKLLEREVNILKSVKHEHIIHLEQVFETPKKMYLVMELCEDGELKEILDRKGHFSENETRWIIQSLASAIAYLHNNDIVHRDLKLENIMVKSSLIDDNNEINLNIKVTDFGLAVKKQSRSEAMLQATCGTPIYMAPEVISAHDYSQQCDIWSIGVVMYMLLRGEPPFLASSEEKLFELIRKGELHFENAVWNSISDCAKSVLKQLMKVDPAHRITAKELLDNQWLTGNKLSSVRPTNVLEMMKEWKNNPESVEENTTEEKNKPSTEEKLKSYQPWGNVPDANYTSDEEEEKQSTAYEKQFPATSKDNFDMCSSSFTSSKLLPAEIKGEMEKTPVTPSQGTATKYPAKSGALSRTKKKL
# Numbers without * were called inactive; ? = inconclusive; / = not tested or not shown.
SMILES,NOMO-1 viab,PD-1 reverse act,STK33 inh
C[C@H]1CN([C@@H](C)CO)C(=O)c2cccc(NC(=O)C3CCCCC3)c2O[C@@H]1CN(C)Cc1ccc(C(F)(F)F)cc1,91.0*,0.8,/
C[C@@H]1CN([C@H](C)CO)C(=O)c2cccc(NS(C)(=O)=O)c2O[C@@H]1CN(C)Cc1ccc(C(=O)Nc2ccccc2N)cc1,76.8,-0.8,/
COc1ccc(C(=O)N(Cc2nc(-c3ccc(Cl)cc3)no2)C(C)C)cc1OC,12.2,0.7,-3.3
OCc1nnn(-c2ccc(Br)cc2)c1CO,24.2,/,1.3
C[C@@H]1CN([C@H](C)CO)C(=O)c2cc(NS(=O)(=O)c3ccc(Cl)cc3)ccc2O[C@H]1CN(C)Cc1ccc(Oc2ccccc2)cc1,66.4,0.1,/
O=C(CCCN1C(=O)c2ccccc2C1=O)Nc1ccc(Br)cc1F,29.8,2.4,1.9
C[C@H](CO)N1C[C@H](C)[C@H](CN(C)Cc2ccncc2)Oc2ccc(NC(=O)Nc3ccc(C(F)(F)F)cc3)cc2CC1=O,126.1*,-1.4,-1.8
CCc1ccc(OCC(=O)Nc2cccnc2)c(Br)c1,25.1,1.1,-10.4
CC(C)C[C@](CC(=O)OCc1ccc(O[C@@H]2O[C@H](CO)[C@@H](O)[C@H](O)[C@H]2O)cc1)(O[C@@H]1O[C@H](CO)[C@@H](O)[C@H](O)[C@H]1O)C(=O)OCc1ccc(O[C@@H]2O[C@H](CO)[C@@H](O)[C@H](O)[C@H]2O)cc1,94.9*,0.1,-0.9
C[C@H]1CN([C@@H](C)CO)C(=O)Cc2cc(NS(=O)(=O)c3ccccc3)ccc2O[C@H]1CN(C)Cc1ccc(Oc2ccccc2)cc1,70.4,/,2.8
C[C@@H]1CN([C@@H](C)CO)C(=O)c2cccc(NC(=O)Nc3ccccc3)c2O[C@@H]1CN(C)Cc1ccc(Cl)c(Cl)c1,116.1*,-3.0,/
COc1ccc(CN(C)C[C@H]2Oc3ccc(NC(=O)Nc4ccc(F)cc4)cc3C(=O)N([C@@H](C)CO)C[C@H]2C)cc1,15.5,-0.1,/
C[C@H](CO)N1C[C@H](C)[C@H](CN(C)Cc2ccc(C(=O)Nc3ccccc3N)cc2)Oc2ccc(NC(=O)NC3CCCCC3)cc2C1=O,97.8*,-0.2,/
CCN(CC(N)=O)S(=O)(=O)c1ccc2ccccc2c1,-0.6,1.9,-0.5
C=C1C(=O)O[C@H]2C1CCC(=C)[C@@H]1C[C@H](OC(=O)C=C(C)C)C(=C)[C@@H]12 (stereo not given in full),96.5*,-5.3,1.4
Cc1nnc(SCC(=O)Nc2sc3c(c2C#N)CCC(C(C)(C)C)C3)s1 (stereo not given),40.5,-0.3,-0.9
CCCN(C#N)c1nc(NC(C)C)nc(NC(C)C)n1,29.0,-4.1,/
C[C@@H]1CN([C@@H](C)CO)C(=O)c2cc(NS(=O)(=O)c3cccs3)ccc2O[C@@H]1CN(C)Cc1ccc(C(=O)Nc2ccccc2N)cc1,111.3*,-3.1,/
C[C@@H]1CN([C@H](C)CO)C(=O)Cc2cc(NC(=O)Cc3ccccc3)ccc2O[C@@H]1CN(C)Cc1ccc(C(F)(F)F)cc1,62.3,-1.0,1.1
CC(C)(C)c1ccc(OCC(=O)NCc2cccnc2)c(Br)c1,23.2,-2.1,0.6
CC(=O)Nc1cccc(NC(=O)CNc2ccc(C(F)(F)F)cc2[N+](=O)[O-])c1,-11.6,1.0,4.4
O=C(O)C1C2CCC(O2)C1C(=O)Nc1ccc(S(=O)(=O)N2CCc3ccccc32)cc1 (stereo not given),-0.7,0.0,-0.8
C=CCC1OC(=O)CCNC(=O)C(C)N(C)C(=O)C(C(C)C)N(C)C(=O)C(C(C)CC)NC(=O)C2CCCN2C1=O (stereo not given),112.0*,0.6,-0.7
O=C(Cn1cnc([N+](=O)[O-])n1)Nc1ccc(Cl)cc1C(F)(F)F,38.5,-1.3,0.9
CC(C)C(NS(=O)(=O)c1ccc(F)c(Cl)c1)C(=O)O (stereo not given),-18.9,1.7,-5.1
SMILES,NOMO-1 viab,PD-1 reverse act,STK33 inh
COc1ccc(S(=O)(=O)Nc2ccc3c(c2)C(=O)N([C@H](C)CO)C[C@@H](C)[C@H](CN(C)Cc2ccc(Cl)c(Cl)c2)O3)cc1,49.6,0.7,2.5
COc1ccc(CN(C)C[C@H]2Oc3ccc(NC(=O)Nc4ccc(C(F)(F)F)cc4)cc3C(=O)N([C@H](C)CO)C[C@H]2C)cc1,129.1*,/,/
C[C@@H]1CN([C@H](C)CO)C(=O)c2cc(NC(=O)Nc3cccc4ccccc34)ccc2O[C@@H]1CN(C)Cc1ccccc1,56.6,/,/
C[C@@H]1CCCCO[C@H](CN(C)C(=O)Nc2cccc3ccccc23)[C@@H](C)CN([C@H](C)CO)C(=O)c2cc(NS(=O)(=O)c3ccc(F)cc3)ccc2O1,93.8*,-3.8,3.0
CC[n+]1c(C=C2C=C(C)CC(C)C2)sc2ccccc21 (stereo not given),126.2*,-1.4,/
COc1cccc2cc(C(=O)C3C(=O)C(=O)N(c4nc(C)c(C)s4)C3c3ccco3)oc12 (stereo not given),-11.3,/,-3.1
C[C@H]1CN([C@@H](C)CO)C(=O)c2cccc(NS(=O)(=O)c3ccc(F)cc3)c2O[C@H]1CN(C)Cc1ccc(C(=O)Nc2ccccc2N)cc1,113.8*,1.5,/
C[C@H](CO)N1C[C@H](C)[C@H](CN(C)C(=O)Nc2ccc(C(F)(F)F)cc2)Oc2c(NC(=O)c3ccc(-c4nccs4)cc3)cccc2C1=O,92.5*,-7.5,/
C[C@H](CO)N1C[C@H](C)[C@H](CN(C)Cc2ccc(C(=O)Nc3ccccc3N)cc2)Oc2c(NC(=O)NC3CCCCC3)cccc2C1=O,119.8*,-1.4,/
COc1ccc(S(=O)(=O)N(C(C)=O)c2ccc3oc4c(c3c2)CC(C)CC4)cc1[N+](=O)[O-] (stereo not given),-11.0,2.9,-0.6
CCCCC1(COC(=O)c2ccc(OC)cc2)C(=O)N(c2ccccc2)N(c2ccccc2)C1=O,66.4,-0.3,/
C[C@@H]1CN([C@H](C)CO)C(=O)c2cc(NC(=O)Nc3ccc(F)cc3)ccc2O[C@@H]1CN(C)Cc1ccc(-c2ccccc2)cc1,92.1*,/,/
C[C@@H]1CN([C@@H](C)CO)C(=O)c2cccc(NC(=O)C3CCCCC3)c2O[C@H]1CN(C)Cc1ccc(C(F)(F)F)cc1,105.3*,-2.2,/
O=C(Nc1ccccc1)/C(=C/c1ccccc1)NC(=O)c1ccccc1,14.7,1.0,/
C[C@@H]1CN([C@H](C)CO)C(=O)Cc2cc(NS(=O)(=O)c3ccc(F)cc3)ccc2O[C@@H]1CN(C)Cc1ccc2c(c1)OCO2,18.2,-0.3,0.4
Cc1cc(OCC(=O)Nc2ccccc2-c2nc3ccccc3s2)ccc1Cl,-2.9,0.8,-0.8
O=c1c(O)c(-c2ccc(O)cc2)oc2cc(O)cc(O)c12,31.9,/,33.5*
COc1ccc(C(=O)O)cc1NC(=S)NC(=O)COc1ccc(Br)cc1,13.3,-0.1,-1.6
CC(NC(=O)c1ccccc1NC(=O)c1ccccc1)C(=O)Nc1ccc2ccccc2c1 (stereo not given),/,/,1.4
COc1ccc(NC(=O)Nc2ccc3c(c2)C(=O)N([C@H](C)CO)C[C@@H](C)[C@@H](CN(C)Cc2ccncc2)O3)cc1,6.5,-0.4,/
COc1ccc(CN(C)C[C@@H]2Oc3ccc(NC(=O)Nc4ccccc4)cc3C(=O)N([C@H](C)CO)C[C@H]2C)cc1,-1.0,/,/
CNc1cc(=O)n(-c2ccccc2)c(=O)n1-c1ccccc1,-23.2,1.2,/
Cc1cc(NS(=O)(=O)c2ccc(NS(=O)(=O)c3cccs3)cc2)nc(C)n1,1.7,/,-0.9
CCc1c(C)nc(Nc2nc(C)c3ccc(OC)cc3n2)[nH]c1=O,41.6,/,0.8
